{"source": "ChEMBL document CHEMBL1961873", "about": "“Compounds: GSK PKIS; Assays: Nanosyn kinase panel” (2012);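 also: reported values are mean percent inhibition of PAK1 activity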"}
{"target": "Serine/threonine-protein kinase PAK 1 (Homo sapiens) (UniProt Q13153)", "sequence (Q13153 whole entry)": "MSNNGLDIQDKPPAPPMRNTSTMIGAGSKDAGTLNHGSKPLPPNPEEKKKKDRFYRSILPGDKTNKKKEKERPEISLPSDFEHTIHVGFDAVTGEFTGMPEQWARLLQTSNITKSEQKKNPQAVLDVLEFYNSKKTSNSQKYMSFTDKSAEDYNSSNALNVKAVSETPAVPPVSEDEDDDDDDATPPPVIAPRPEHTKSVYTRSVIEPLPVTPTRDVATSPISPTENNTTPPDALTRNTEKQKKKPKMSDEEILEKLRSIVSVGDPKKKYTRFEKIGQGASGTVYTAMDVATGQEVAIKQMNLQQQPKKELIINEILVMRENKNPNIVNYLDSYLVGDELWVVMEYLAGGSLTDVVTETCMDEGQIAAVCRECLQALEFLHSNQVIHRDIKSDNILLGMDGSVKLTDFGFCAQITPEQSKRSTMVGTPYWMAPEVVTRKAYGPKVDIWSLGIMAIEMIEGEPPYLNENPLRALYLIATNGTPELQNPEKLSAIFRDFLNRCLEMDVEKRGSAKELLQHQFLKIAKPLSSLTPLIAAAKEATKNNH", "conditions": "at 1 µM", "units": {"inhibition": "%"}}
{"smiles": "CN1CCC(n2cnc(-c3ccc(F)cc3)c2-c2ccnc(N)n2)CC1", "inhibition": 3.27}
{"smiles": "NC(=O)c1sc(-n2cnc3ccc(C(F)(F)F)cc32)cc1OCc1ccccc1Br", "inhibition": 7.84}
{"smiles": "CN(C)CCOc1ccc(-c2nc(-c3ccncc3)c(-c3ccc4c(c3)CC/C4=N\\O)[nH]2)cc1", "inhibition": 9.24}
{"smiles": "CCCN(CCS(C)(=O)=O)Cc1ccc(-c2ccc3ncnc(Nc4ccc(OCc5cccc(F)c5)c(Cl)c4)c3c2)o1", "inhibition": 3.91}
{"smiles": "CCc1nn2ncccc2c1-c1ccnc(NC2CC2)n1", "inhibition": 4.68}
{"smiles": "CCNC(=O)O[C@H]1CN[C@H](C#Cc2cc3ncnc(Nc4ccc(OCc5cccc(F)c5)c(Cl)c4)c3s2)C1", "inhibition": 8.64}
{"smiles": "CNC(=O)c1cccc(C#Cc2cncnc2Nc2ccc(OCc3cccc(F)c3)c(Cl)c2)c1", "inhibition": 1.45}
{"smiles": "CCN1CCC(CC(=O)Nc2n[nH]c3nnc(-c4cccc(F)c4F)cc23)CC1", "inhibition": 4.17}
{"smiles": "c1cc(-c2cnn3nc(N4CCOCC4)ccc23)nc(NC2CC2)n1", "inhibition": 5.07}
{"smiles": "CS(=O)(=O)CCNCc1coc(-c2ccc3ncnc(Nc4ccc(OCc5ccccc5)cc4)c3c2)c1", "inhibition": 4.92}
{"smiles": "COc1ccc(-c2cc3c(N)ncnc3o2)cc1", "inhibition": -0.27}
{"smiles": "N#Cc1c(NC(=O)CN2CCOCC2)sc2c1CCCC2", "inhibition": 4.43}
{"smiles": "Clc1ccc(-c2nn3ncccc3c2-c2ccnc(Nc3ccccc3)n2)cc1", "inhibition": -0.81}
{"smiles": "COc1cc(/C=N/Nc2ncnc3[nH]ncc23)ccc1O", "inhibition": 6.64}
{"smiles": "CC(C)(CO)CNC(=O)c1ccc2c(c1)/C(=N/Nc1ccc(S(N)(=O)=O)cc1)C(=O)N2", "inhibition": 3.48}
{"smiles": "Cc1ccc(O)cc1Nc1ccnc2cc(-c3ccccn3)ccc12", "inhibition": 8.64}
{"smiles": "Fc1ccc(-c2nn3ccccc3c2-c2ccncc2)cc1", "inhibition": 1.62}
{"smiles": "c1ccc(-c2nc3n(c2-c2ccc4c(c2)OCO4)CCC3)nc1", "inhibition": 6.33}
{"smiles": "N#Cc1c(NC(=O)c2ccc(F)cc2)sc2c1CCCC2", "inhibition": 3.8}
{"smiles": "COc1cc(N2CCN(C(C)C)CC2)ccc1Nc1nc(Nc2ccc(F)cc2C(N)=O)c2cc[nH]c2n1", "inhibition": 7.46}
{"smiles": "COc1cc2c(cc1Nc1nc(Nc3ccsc3C(N)=O)c3cc[nH]c3n1)N(C(=O)CN(C)C)CCC2(C)C", "inhibition": 7.09}
{"smiles": "O=S(=O)(CCNCc1ccc(-c2ccc3ncnc(Nc4ccc(OCc5cccc(F)c5)c(Cl)c4)c3c2)o1)c1ccccc1", "inhibition": 7.19}
{"smiles": "CCOc1ccc2c(-c3ccnc(Nc4cccc(C(F)(F)F)c4)n3)cnn2n1", "inhibition": 3.75}
{"smiles": "Cc1ccc2c(-c3ccnc(Nc4ccccc4)n3)c(-c3ccc(F)cc3)nn2n1", "inhibition": 6.67}
{"smiles": "CNC(=O)c1cc(-c2ccc(F)cc2)cc(-c2ccc(S(=O)(=O)N3CCCC3)cc2)c1N", "inhibition": 9.51}
{"smiles": "CCn1cc(-c2ccnc3[nH]ccc23)c(-c2cccc(NC(=O)Nc3ccc(OCc4ccccc4)cc3)c2)n1", "inhibition": 0.73}
{"smiles": "COc1cc(Nc2nccc(Nc3ccc4c(C)n[nH]c4c3)n2)cc(OC)c1OC", "inhibition": 7.51}
{"smiles": "CCn1c(-c2nonc2N)nc2c(C#CC(C)(C)O)nc(OC[C@H](N)c3ccccc3)cc21", "inhibition": 3.91}
{"smiles": "c1ccc(COc2ccc(Nc3ncnc4ccc(-c5ccco5)cc34)cc2)cc1", "inhibition": 3.88}
{"smiles": "Nc1ncc(-c2cccc(S(N)(=O)=O)c2)c2scc(-c3ccc(F)c(Cl)c3)c12", "inhibition": 5.65}
{"smiles": "CS(=O)(=O)CCNCc1ccc(-c2ccc3ncnc(Nc4ccc(OCc5ccccc5)c(C(F)(F)F)c4)c3c2)o1", "inhibition": 8.46}
{"smiles": "CCN(CC)S(=O)(=O)c1ccc(OC)c(Nc2ncc(-c3ccccc3)o2)c1", "inhibition": 3.9}
{"smiles": "NS(=O)(=O)c1ccc(N/N=C2\\C(=O)Nc3ccc4ncccc4c32)cc1", "inhibition": 7.55}
{"smiles": "COC(=O)Nc1nc2ccc(Oc3ccc(NC(=O)Nc4cccc(Cl)c4)cc3)cc2[nH]1", "inhibition": 1.37}
